Source: PubChem BioAssay (several laboratories)
FXN GAA850 act: FXN promoter activators, primary screen, cell-based, luciferase luminescence, HEK293 lucGAA850 | HEK293 lucGAA850 FXN promoter luciferase reporter, 24 h; percent of 10 µM SAHA response | activation, % at 6 µM | actives 0.56% (n = 360,000);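 active = activation above the average of all compounds screened plus 3 SD, cutoff fixed separately per campaign, cut at about 7.5% in these data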
Wnt act: Wnt/beta-catenin pathway activators, primary screen, cell-based, plate reader, single point; actives 1.2% (n = 300,000); Wnt/beta-catenin reporter cell assay, activator; activation, % at 9.35 µM; AID 743398, 2014; in the data active = activation above about 30%, passing the limit was not always enough; inconclusive = no clear call, values can overlap the other calls
AHR activator: AHR activators, primary screen, cell-based, luminescence, luciferase reporter, human | actives 2.5% (n = 320,000) | activation, % at 5 µM | Aryl hydrocarbon receptor (Homo sapiens), P35869 | AHR-responsive luciferase reporter cells; in the data active = activation above about 47%
Target sequence (P35869 whole entry, looked up): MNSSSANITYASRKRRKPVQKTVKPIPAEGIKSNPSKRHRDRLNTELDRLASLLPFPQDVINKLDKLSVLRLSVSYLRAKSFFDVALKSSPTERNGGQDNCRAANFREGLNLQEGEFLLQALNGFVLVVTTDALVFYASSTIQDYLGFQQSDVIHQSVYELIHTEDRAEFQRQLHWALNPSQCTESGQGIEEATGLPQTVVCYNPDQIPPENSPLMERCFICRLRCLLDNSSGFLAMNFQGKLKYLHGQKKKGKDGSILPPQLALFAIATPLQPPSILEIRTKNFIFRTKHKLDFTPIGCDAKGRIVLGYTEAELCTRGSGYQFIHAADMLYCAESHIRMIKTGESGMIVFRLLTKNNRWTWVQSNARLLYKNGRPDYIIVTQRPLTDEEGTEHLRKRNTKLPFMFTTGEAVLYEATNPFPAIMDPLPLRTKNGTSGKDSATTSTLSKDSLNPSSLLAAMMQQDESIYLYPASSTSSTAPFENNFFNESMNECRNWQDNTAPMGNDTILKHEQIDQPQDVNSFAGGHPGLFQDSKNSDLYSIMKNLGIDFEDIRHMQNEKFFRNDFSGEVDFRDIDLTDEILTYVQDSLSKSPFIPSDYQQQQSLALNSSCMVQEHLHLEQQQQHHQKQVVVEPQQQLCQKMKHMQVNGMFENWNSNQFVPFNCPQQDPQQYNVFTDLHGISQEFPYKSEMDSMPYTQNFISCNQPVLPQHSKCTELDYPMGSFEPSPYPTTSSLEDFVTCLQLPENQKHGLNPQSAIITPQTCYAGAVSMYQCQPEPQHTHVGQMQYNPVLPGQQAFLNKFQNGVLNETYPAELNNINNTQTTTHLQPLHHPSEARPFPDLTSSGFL
MITF TRPM1 HTS: activators of MITF-driven TRPM1 promoter reporter, primary screen, cell-based, SK-MEL-5, luciferase, single point. activation, % at 12.5 µM. AID 588334, 2011. SK-MEL-5 TRPM1-promoter luciferase, 24 h; % of positive control, neutral wells = 0. actives 0.75% (n = 300,000);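 active = mean activation of at least 80% with every replicate also reaching 80%; inconclusive = mean reaches 80% but some replicate falls short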
esBAF inh: Bmi1 luciferase reporter increase in mESCs, primary screen, esBAF inhibitor project, mouse ES cells, Bmi1 luciferase knock-in, single point. 24 h; 100% = twice the neutral-well signal. reporter increase, % at 12.5 µM. actives 2% (n = 350,000). AID 602393, 2012; in the data active = activation above about 40%; inconclusive = no clear call, values can overlap the other calls;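 also: a rise in the Bmi1 reporter signal indicates esBAF inhibition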
Numbers stand for hits; – = inactive; ? = inconclusive; · = no result shown. The list is not random: actives were taken first. Their share in the collection is about 4.2%.

SMILES	FXN GAA850 act	Wnt act	AHR activator	MITF TRPM1 HTS	esBAF inh
COc1cc2ccc(-c3ccc4ccccc4n3)cc2cc1OC	–	50	·	·	·
C/C(=N\Nc1ccc(F)cc1F)c1ccc(F)cc1	·	·	60	·	·
Cc1ccc(SCc2c(C#N)c3ccccc3n2C)cc1	–	–	–	·	–
CN1C(=O)c2cc(NC(=O)C3CCOCC3)ccc2OC[C@@H]2O[C@@H](CC(=O)O)CC[C@H]21	·	·	·	·	–
CO[C@@H](CN(C)S(=O)(=O)c1ccc(Cl)cc1)[C@H](C)CN(C(=O)Nc1ccccc1F)[C@H](C)CO	·	·	·	·	–
CCOC(=O)Nc1nnc(/C=C/c2ccc(OC)cc2)s1	–	·	74	–	·
COc1ccc(-c2oc(=O)c3cc(OC)c(OC)cc3c2C#CC2(O)CCCCC2)cc1	–	–	–	–	–
O=C(C1CC1)N1CC[C@@H]2[C@H](CO)Nc3ccc(Br)cc3[C@@H]21	·	·	·	·	58
CC(=O)Nc1cc2c(cc1Br)-c1ccccc1C2	–	–	·	–	56
COc1ccccc1NC(=O)/C=C/c1cc([N+](=O)[O-])ccc1OC(F)F	–	–	49.0	–	–
Cc1ccc(S(=O)(=O)NCC[C@@H]2CC[C@@H](NC(=O)c3cccnc3)[C@H](CO)O2)cc1	·	·	·	·	–
Cc1nn(-c2ccccc2)c(C)c1/C=N/n1c(-c2ccccc2Br)n[nH]c1=S	–	–	51	–	·
Cc1ccc(/C(N)=N/OC(=O)c2ccc3c(c2)OCO3)cc1	–	–	–	–	·
CNC[C@@H]1Oc2c(NC(=O)c3ccncc3)cccc2C(=O)N([C@H](C)CO)C[C@H]1C	·	·	·	·	–
O=C1Cc2ccccc2C(=O)N1CCc1ccccc1	–	–	73	–	–
CC(C)(C)NC(=O)c1cccc(NC(=O)c2ccc3c(c2)C(=O)N(C(C)(C)C)C3=O)c1	–	–	–	–	–
O=C(Nc1ccc2c(c1)OCCO2)Nc1ccc2c(c1)OCO2	–	–	–	–	–
O=C(Cc1c[nH]c2ccccc12)N1CCc2ccccc21	–	·	75	–	–
COc1ccc(-c2ccc(SCC(=O)Nc3nnc(C)s3)nn2)cc1	–	35.3	–	–	·
C[C@H](CO)N1C[C@H](C)[C@@H](CN(C)C(=O)Nc2ccc3c(c2)OCO3)Oc2c(NS(C)(=O)=O)cccc2C1=O	·	·	·	·	–
O=c1cc(-c2cccc(Br)c2)oc2cccc(O)c12	–	–	49	–	–
COc1cc(CNCCc2ccc(S(N)(=O)=O)cc2)ccc1OCC(=O)NC(C)(C)C	–	·	49	–	·
CC(C)NC(=O)N[C@H]1CC[C@H](CCNC(=O)C2CCCC2)O[C@@H]1CO	·	·	·	·	–
CC(=O)Oc1ccc(C)cc1-n1nc2ccccc2n1	–	77	–	·	–
C[C@@H]1CN([C@H](C)CO)C(=O)c2cccc(NS(C)(=O)=O)c2O[C@@H]1CN(C)CC1CC1	·	·	·	·	–
SMILES	FXN GAA850 act	Wnt act	AHR activator	MITF TRPM1 HTS	esBAF inh
Cc1cc(/C=C2\NC(=O)NC2=O)c(C)n1-c1cccnc1	–	–	100	·	–
Cc1ccccc1-c1cnc2c(c1)C(=O)N([C@H](C)CO)C[C@H](C)[C@@H](CN(C)C(=O)c1ccncc1)O2	·	·	·	·	–
Cc1ccc(-c2nc(=S)c3c(n2Cc2ccco2)CC(C)(C)OC3)cc1	7.6	·	–	·	–
CC(C)CC#Cc1cnc2c(c1)C(=O)N([C@H](C)CO)C[C@@H](C)[C@@H](CN(C)Cc1cncnc1)O2	·	·	·	·	–
Cc1nc(-c2ccc(O)c(O)c2)cs1	–	·	–	–	–
CCOC(=O)CC(=O)COc1nc2cc3c(nc2o1)CCCC3	–	–	–	·	59
O=C(C1CC1)N1[C@H](CO)[C@@H]2c3ccccc3N(S(=O)(=O)c3ccccc3)C[C@@H]21	·	·	·	·	–
Cc1ccccc1-c1ccc([C@@H]2[C@H](CO)N3CCCCN(S(C)(=O)=O)C[C@@H]23)cc1	·	·	·	·	–
Cc1noc(C(=O)Nc2cccc(O)c2)c1Cl	–	–	–	–	–
Cc1ccccc1OCc1nc2c3cnn(C)c3ncn2n1	–	–	–	·	66
O=C(Nc1ccc(-c2nc3ccccc3s2)cc1)c1cc(-n2cnnc2)ccc1Cl	–	–	–	–	59.8
O=C1CSC(=S)N1N=Cc1ccc(OCc2ccccc2)cc1	–	–	·	·	50.3
COc1ccc2ccccc2c1/C=N/NC(=O)c1cccc(C)c1	–	–	–	·	·
S=C(Nc1ccccc1)c1ccccn1	–	·	–	–	79.5
Cn1c(-c2ccccc2)c(/C=N/NC(=O)c2ccc(O)cc2)c2ccccc21	–	–	–	–	63
COc1cccc(/C=N/n2c(SC)nnc2-c2ccccc2)c1OC	–	·	61	–	–
CCOC(=O)c1cnc2ccc(C)cc2c1Sc1ccccc1	–	–	–	–	54
CCn1c(O)c(/C=C2\C=NN=C2c2ccccc2)sc1=S	–	–	–	·	·
Cc1ccc2cc(CN(C(=O)c3ccco3)c3ccccc3)c(=O)[nH]c2c1	–	·	–	–	54.2
COc1ccccc1C(=O)Nc1ccc(C(=O)O)cc1	–	·	–	·	–
CCCN(C)C[C@@H]1Oc2ncc(-c3cccnc3)cc2C(=O)N([C@H](C)CO)C[C@H]1C	·	·	·	·	–
CCOc1ccc(N2C(=O)CC(SCCN)C2=O)cc1 (stereo not drawn)	–	34	–	·	–
Cc1nc(-c2ccc([N+](=O)[O-])cc2)nc2[nH]ccc(=O)c12	–	36.8	·	104.9	?
Cn1c(COc2ccc(F)cc2)nc2ccccc21	–	–	–	·	65
C[C@H]1CCCCO[C@H](CN(C)C(=O)Nc2ccc(F)cc2)[C@@H](C)CN([C@@H](C)CO)C(=O)c2cc(NS(=O)(=O)c3cn(C)cn3)ccc2O1	·	·	·	·	–
SMILES	FXN GAA850 act	Wnt act	AHR activator	MITF TRPM1 HTS	esBAF inh
O=C(COc1ccccc1Br)c1ccc(O)cc1O	–	–	–	–	–
CCN(CCS(=O)(=O)c1ccc(Cl)cc1)C(=O)Nc1ccccc1	–	–	–	·	–
C[C@H]1CN([C@@H](C)CO)C(=O)c2cccc(NS(=O)(=O)c3cn(C)cn3)c2O[C@@H]1CN(C)C(=O)NC1CCCCC1	·	·	·	·	–
CCOC(=O)C1=C(Nc2ccc(OC)cc2)OCC1=O	–	36	–	·	·
O=C(C[C@H]1CC[C@@H]2[C@H](COC[C@@H](O)CN2C(=O)Nc2ccccc2)O1)NCc1ccccc1F	·	·	·	·	–
CC(C)CC#Cc1ccc2c(c1)O[C@H](CN(C)Cc1ccccc1F)[C@H](C)CN([C@@H](C)CO)S2(=O)=O	·	·	·	·	–
CC(C)C(O)C1CCN(Cc2nc(-c3cccs3)no2)CC1 (stereo not drawn)	–	–	–	–	58
O=C1c2ccccc2C(=O)C1c1ccnc2ccccc12	–	43.4	62.4	–	–
